# In all, about 81,000 sequences were measured (“one-hybrid fitness for binding parS DNA”: median about -0.17, highest 2% from about 0.51 on). This excerpt belongs to a sample that is enriched for the highest values.
# B1: Caulobacter ParB omega fusion; a variant is named by its letters at X, in order, B8GW30 (parent)
# chain: MESVVVGEPGMSEGRRGLGRGLSALLGEVDAAPAQAPGEQLGGSREAPIEILQRNPDQPRRTFREEDLEDLSNSIREKGVLQPILVRPSPDTAGEYQIVAGERAWRAAQRAGLKTVPIMVRELDDLAVLEIGIIENVQRADLNVLEEALSYKVLMEKFERTQENIAQTIGKSXSHVANXMRLLXLPDEVQSYLVSGELTAXHARAIAAAADPVALAKQIIEGGLSVRETEALARKAPNLSAGKSKGGRPPRVKDTDTQALESDLSSVLGLDVSIDHRGSTGTLTITYATLEQLDDLCNRLTRGI
# Variants of: B1
# Experiment: one-hybrid fitness for binding parS DNA (scaled: cognate 1, non-cognate 0); higher = stronger binding
# Details: with parS DNA site
# How it was run: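 Values were rescaled so that cognate is 1 and non-cognate is 0. Each is a fitness, the log change in a variant's read ratio to wild type from Illumina reads of plasmids before and after selection, with three replicate libraries pooled and variants under 10 reads dropped. Selection of the Caulobacter ParB libraries, four specificity codons randomised, used E. coli USO with a HIS3 reporter, site 19 bp from the promoter, on M9-minus-histidine with 0.1 mM IPTG and 5 mM 3-AT for 48 hours at 37°C.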
row,Variant,one-hybrid fitness for binding parS DNA
1,KQFG,≤ 0.2
2,NYTR,≤ 0.2
3,EPTE,≤ 0.2
4,PWQI,≤ 0.2
5,FKHA,≤ 0.2
6,RRVF,≤ 0.2
7,RRKT,0.59
8,RRVT,0.607
9,RRVK,≤ 0.2
10,RRKE,≤ 0.2
11,NRKT,≤ 0.2
12,VTCL,≤ 0.2
13,GDYG,≤ 0.2
14,HEET,≤ 0.2
15,ALQS,≤ 0.2
16,RCTT,0.949
17,RITF,0.254
18,RATQ,≤ 0.2
19,RHTR,≤ 0.2
20,RETT,≤ 0.2
21,RHTQ,≤ 0.2
22,RATK,≤ 0.2
23,RITT,0.931
24,RPTT,≤ 0.2

row,Variant,one-hybrid fitness for binding parS DNA
1,RATT,0.915
2,RHTT,0.868
3,RITM,0.319
4,VVST,≤ 0.2
5,HWNY,≤ 0.2
6,MEIG,≤ 0.2
7,RLTR,≤ 0.2
8,RLTY,0.48
9,RRTT,0.565
10,RMTY,0.497
11,RTTT,0.917
12,RRTF,≤ 0.2
13,RMTT,0.945
14,RRTY,0.398
15,RTTD,≤ 0.2
16,RTTF,0.253
17,RLTT,0.956
18,RMTL,≤ 0.2
19,VTRD,≤ 0.2
20,SSGG,≤ 0.2
21,QKKR,≤ 0.2
22,CTAV,≤ 0.2
23,PDQD,≤ 0.2
24,DVDG,≤ 0.2

row,Variant,one-hybrid fitness for binding parS DNA
1,RKTT,0.754
2,DFTT,≤ 0.2
3,RKTF,≤ 0.2
4,RFTT,0.836
5,RKTY,0.353
6,RSTT,0.895
7,RSTR,≤ 0.2
8,RFTD,≤ 0.2
9,RDTT,≤ 0.2
10,CALF,≤ 0.2
11,HDLT,≤ 0.2
12,WILE,≤ 0.2
13,CTPG,≤ 0.2
14,CPIR,≤ 0.2
15,QLLW,≤ 0.2
16,TAMD,≤ 0.2
17,VFPY,≤ 0.2
18,RKVQ,≤ 0.2
19,RKKQ,≤ 0.2
20,RKKC,0.694
21,RKVP,≤ 0.2
22,RKVC,0.868
23,RKKR,≤ 0.2
24,WLFR,≤ 0.2

row,Variant,one-hybrid fitness for binding parS DNA
1,ESLF,≤ 0.2
2,DFNL,≤ 0.2
3,RNAN,0.301
4,RNAC,0.754
5,RNFM,≤ 0.2
6,RNFQ,≤ 0.2
7,RNAP,≤ 0.2
8,RNFC,0.627
9,AKFS,≤ 0.2
10,MTSR,≤ 0.2
11,VNNR,≤ 0.2
12,RRHD,≤ 0.2
13,RRHS,0.645
14,RRHK,≤ 0.2
15,RRHH,≤ 0.2
16,RRHN,0.689
17,RRHP,≤ 0.2
18,LFLC,≤ 0.2
19,DLIT,≤ 0.2
20,RDNY,≤ 0.2
21,TIRM,≤ 0.2
22,VENG,≤ 0.2
23,NEVT,≤ 0.2
24,GRRY,≤ 0.2

row,Variant,one-hybrid fitness for binding parS DNA
1,QQLD,≤ 0.2
2,MQRR,≤ 0.2
3,PCLL,≤ 0.2
4,ARAW,≤ 0.2
5,RIVQ,≤ 0.2
6,RIKC,0.805
7,RIVM,0.281
8,RIKR,≤ 0.2
9,RIKQ,≤ 0.2
10,RIVC,0.942
11,MKRV,≤ 0.2
12,NFAC,≤ 0.2
13,RFFN,0.262
14,RFFY,0.269
15,RFAN,0.372
16,RFFC,0.674
17,RFAC,0.91
18,WGLC,≤ 0.2
19,MPTN,≤ 0.2
20,GFLD,≤ 0.2
21,EFEC,≤ 0.2
22,RQAG,1
23,RQAY,0.444
24,RQFN,0.363

row,Variant,one-hybrid fitness for binding parS DNA
1,RQFG,0.917
2,RQFD,≤ 0.2
3,RQAR,≤ 0.2
4,WVPR,≤ 0.2
5,RQWH,≤ 0.2
6,RQQS,0.987
7,RQAS,0.988
8,RQQP,≤ 0.2
9,RQSN,0.438
10,RQSS,0.979
11,RQAP,≤ 0.2
12,RQWP,≤ 0.2
13,RQAH,≤ 0.2
14,RQQD,≤ 0.2
15,RQWS,0.959
16,RQSP,≤ 0.2
17,KHSR,≤ 0.2
18,ICNS,≤ 0.2
19,TSSN,≤ 0.2
20,FLHK,≤ 0.2
21,SFKN,≤ 0.2
22,PRKR,≤ 0.2
23,NSVS,≤ 0.2
24,GRDV,≤ 0.2

row,Variant,one-hybrid fitness for binding parS DNA
1,RQCN,0.416
2,RQCH,≤ 0.2
3,RQYS,1
4,RQFH,≤ 0.2
5,RQYN,0.393
6,RQLN,0.439
7,RQLS,1.02
8,RQFP,≤ 0.2
9,RQFS,0.957
10,RQYP,≤ 0.2
11,RQCS,0.976
12,RQLP,≤ 0.2
13,AMKF,≤ 0.2
14,SCQY,≤ 0.2
15,YPKA,≤ 0.2
16,IKCR,≤ 0.2
17,AFFR,≤ 0.2
18,MTRW,≤ 0.2
19,RQGS,0.978
20,RQHP,≤ 0.2
21,RQRS,0.918
22,RQHN,0.425
23,RQGP,≤ 0.2
24,RQGN,0.441

row,Variant,one-hybrid fitness for binding parS DNA
1,RQRD,≤ 0.2
2,RQRN,0.451
3,RQHS,0.988
4,KTML,≤ 0.2
5,PITI,≤ 0.2
6,GSLR,≤ 0.2
7,VPIR,≤ 0.2
8,RREG,0.915
9,RHEH,≤ 0.2
10,RTEG,0.893
11,RHEG,0.898
12,RREY,0.295
13,RHEP,≤ 0.2
14,RPEG,≤ 0.2
15,RCEG,0.915
16,RTEQ,≤ 0.2
17,RDEG,≤ 0.2
18,RREK,≤ 0.2
19,RTEF,0.202
20,TLIV,≤ 0.2
21,SWMS,≤ 0.2
22,PFMN,≤ 0.2
23,ASAS,≤ 0.2
24,TTEV,≤ 0.2

row,Variant,one-hybrid fitness for binding parS DNA
1,EKIY,≤ 0.2
2,VYPH,≤ 0.2
3,PRMG,≤ 0.2
4,VNWT,≤ 0.2
5,LVHA,≤ 0.2
6,SFKQ,≤ 0.2
7,RAEG,0.852
8,RMEG,0.86
9,RMEI,≤ 0.2
10,RIED,≤ 0.2
11,RAEP,≤ 0.2
12,RAEH,≤ 0.2
13,RKEF,≤ 0.2
14,RKED,≤ 0.2
15,RMEL,≤ 0.2
16,RKEG,0.949
17,RIEI,≤ 0.2
18,RIEG,0.771
19,HTCW,≤ 0.2
20,CSFT,≤ 0.2
21,DPQT,≤ 0.2
22,PMYE,≤ 0.2
23,ASIR,≤ 0.2
24,RGEG,0.474

row,Variant,one-hybrid fitness for binding parS DNA
1,DFEG,≤ 0.2
2,RFEG,0.731
3,RLED,≤ 0.2
4,REEG,≤ 0.2
5,NFEG,≤ 0.2
6,RLEG,0.925
7,RSEG,0.802
8,RLEN,0.4
9,HYRI,≤ 0.2
10,IEVV,≤ 0.2
11,YPPA,≤ 0.2
12,NRYK,≤ 0.2
13,SSLC,≤ 0.2
14,PCWL,≤ 0.2
15,TTWY,≤ 0.2
16,CCRS,≤ 0.2
17,RMFY,0.492
18,RMFK,≤ 0.2
19,RMAP,0.205
20,RMAG,1.01
21,RMAD,0.207
22,RMFG,1
23,LSRQ,≤ 0.2
24,RFMR,≤ 0.2

row,Variant,one-hybrid fitness for binding parS DNA
1,RIPC,0.626
2,RIIM,0.273
3,RIIC,0.901
4,RIPM,≤ 0.2
5,RIIF,≤ 0.2
6,RIPY,0.232
7,SCFV,≤ 0.2
8,QTMW,≤ 0.2
9,SRTC,≤ 0.2
10,RIGQ,0.204
11,RIGT,0.924
12,RIWF,0.282
13,RIGK,≤ 0.2
14,RICK,0.208
15,RIWT,0.83
16,RICT,0.853
17,RICD,≤ 0.2
18,RIQN,0.449
19,RIQP,≤ 0.2
20,RIWN,0.455
21,RIQT,0.886
22,LPLM,≤ 0.2
23,WSVC,≤ 0.2
24,AQMM,≤ 0.2

row,Variant,one-hybrid fitness for binding parS DNA
1,DELW,≤ 0.2
2,QKSV,≤ 0.2
3,HVTI,≤ 0.2
4,GLLA,≤ 0.2
5,RIYT,0.926
6,RIDF,0.257
7,RISQ,≤ 0.2
8,RIST,0.929
9,RINP,≤ 0.2
10,RIDR,≤ 0.2
11,RINN,0.469
12,RIYP,0.203
13,RIYD,≤ 0.2
14,RIDT,0.725
15,RISF,0.21
16,RINT,0.914
17,NRPF,≤ 0.2
18,CRDC,≤ 0.2
19,QFLC,≤ 0.2
20,PTYG,≤ 0.2
21,RARL,≤ 0.2
22,GSHT,≤ 0.2
23,MNLG,≤ 0.2
24,RIRR,≤ 0.2

row,Variant,one-hybrid fitness for binding parS DNA
1,RIRT,0.848
2,RIRK,≤ 0.2
3,WPQC,0.245
4,SGVD,≤ 0.2
5,RIAD,0.212
6,RIAS,1.04
7,RIFD,≤ 0.2
8,RIFP,0.206
9,RIFS,0.995
10,RIAN,0.432
11,VTEW,≤ 0.2
12,YCGR,≤ 0.2
13,AFAS,≤ 0.2
14,ARMN,≤ 0.2
15,VELC,≤ 0.2
16,RNDC,0.617
17,RNNC,0.869
18,RNNM,0.28
19,RNDD,≤ 0.2
20,RNNK,≤ 0.2
21,RNDY,0.256
